According to PubChem BioAssay AID1813 (Broad Institute, 2009):
Values joined by “and” are separate entries in the source; they are usually repeats but may differ in a detail not shown here. Equal values may be shown once. About 2,500 (0.83%) of roughly 300,000 compounds were called active. Cut-off read from the data, not from the text of the source: active = inhibition above about 60%; inconclusive = no clear call, values can overlap the other calls; inactive = below that. For the sample, actives were picked, then their nearest neighbours and some compounds at random.

Test: 5' untranslated region of α-synuclein, MLPCN primary screen (AID 1813);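 note: H4 neuroglioblastoma cells stably carrying SNCA 5'UTR luciferase fusion; 0% = DMSO wells and 100% = positive control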
Conditions: alpha-synuclein 5'UTR reporter, inhibitor activity; hits give high values; tested at 7.5 µM

inhibition, active:
CCOc1ccccc1NC(=O)Cn1nnc(C(=O)NCc2cccs2)c1N 84.9%
CCN1CCN(c2cc3nc(C)n(Cc4ccccc4)c(=O)c3cc2NC(=O)c2ccccc2F)CC1 65.1%
CC[C@H]1CN2CCc3cc(OC)c(OC)cc3[C@@H]2C[C@@H]1C[C@H]1NCCc2cc(OC)c(OC)cc21 109%
CCN(CC)CCOc1ccc2c(c1)C(=NNC(=O)c1ccccn1)c1cc(OCCN(CC)CC)ccc1-2 109%
COC(=O)Cc1csc(/N=C/c2c(O)n(-c3cccc(C(F)(F)F)c3)c(=O)c3ccccc23)n1 81.8%
COc1ccc(Nc2cc(C)nc(-n3nc(C)cc3C)n2)cc1 92.8%
CN(C)CCCN(C(=O)c1ccc(S(=O)(=O)N2CCCCCC2)cc1)c1nc2ccc(Br)cc2s1 75.3%
Oc1c(Cl)cc(Cl)c(Cl)c1Cc1c(O)c(Cl)cc(Cl)c1Cl 77.3%
CN1CCN(C2Cc3ccc(Cl)cc3Sc3ccc(F)cc32)CC1 (centres undefined) 104%
COc1ccc(Cc2nnc(N/N=C/c3ccccc3O)[nH]c2=O)cc1OC 91.4%

inhibition, inactive:
Cc1ccc(C)c(S(=O)(=O)Nc2cc(C)on2)c1 -13.8%
CCNS(=O)(=O)c1ccc(NC(=O)c2cncc(Br)c2)cc1 8.56%
CN(C(=O)c1cc2c(=O)n3ccccc3nc2s1)C1CCCCC1 -42.4%
O=C(NCCc1ccccc1)C(=O)NCC1OCCN1S(=O)(=O)c1cccs1 (centres undefined) 2.43%
CCOc1ccc(S(=O)(=O)N/N=C(\C)c2ccc(Cl)c(Cl)c2Cl)cc1 2.56%
CCCCOc1ccc(C(=O)NN2CCN(C)CC2)cc1 1.5%
COc1ccc(NC(=O)c2cccc3c2C(=O)N(CC2CCCO2)C3)cc1OC (centres undefined) 32.1%
Cc1cc(C(=O)Cn2cnc3cc([N+](=O)[O-])ccc3c2=O)c(C)n1CC1CCCO1 (centres undefined) -21.1%
CNC[C@H](CC1CCCCC1)NC[C@H](NCCC1CCCC1)[C@H](C)O -34.1%
C/C=C/c1ccc(OCC(=O)OCC(=O)Nc2c(C)nn(-c3ccccc3)c2C)c(OC)c1 3.02%
CCOC(=O)c1sc(C)c2c1NC(C)(c1cccc3ccccc13)NC2=O (centres undefined) 31.1%
CN(NC(=O)c1ccccc1)c1nc2ccccc2nc1C(F)(F)F -26.7%
NC(=O)CCC(NS(=O)(=O)c1ccc(Cl)cc1)C(=O)NCc1ccccc1Cl (centres undefined) -12.6%
CN(C)c1ccc(C(CNC(=O)c2ccc(F)cc2)c2c[nH]c3ccccc23)cc1 (centres undefined) 4.86%
Cc1ccc(-n2c(O)c(C=Nc3ccc(S(=O)(=O)Nc4ncccn4)cc3)c3ccccc3c2=O)cc1C 13.1%
O=C(N[C@@H](Cc1ccccc1)C(=O)OCc1ccccc1)c1nc[nH]c1C(=O)NC1CCNCC1 -8.61%
O=C(NC1CCCC1)C(c1ccc(N2CCOCC2)cc1)N(C(=O)c1ccco1)c1ccccc1F (centres undefined) -5.34%
CSc1nc2ccc(S(=O)(=O)N3CCc4ccccc43)cc2s1 1.39%
CCOC(=O)c1nnn2c3ccccc3c(=O)n(C)c12 -5.14%
COc1ccc(-n2nnnc2SCc2nc(N)nc(N3CCOCC3)n2)cc1 13.4%
CC(C)(C)NC(=O)NC(=O)CN1CCC(Cc2ccccc2)CC1 17.3%
Cc1cc(Nc2cc(N3CCN(C)CC3)nc(Sc3ccc(NC(=O)C4CC4)cc3)n2)n[nH]1 -50.9%
COc1ccc2nc(N3CCCC(O)C3)c(C#N)cc2c1 (centres undefined) -114%
Cc1nc2c(c(C)nn2-c2ccccc2)c(C)c1C -0.524%
O=C(Cn1c[n+](CC(=O)c2ccc([N+](=O)[O-])cc2)cn1)c1ccc([N+](=O)[O-])cc1 1.61% and -7.59%
O=c1c([N+](=O)[O-])cc(C(F)(F)F)cn1Cc1cccc(Cl)c1 17.2%
CCOc1cc(/C=C2\SC(N3CCCC(C)C3)=NC2=O)ccc1O (centres undefined) -40.1%
COC(=O)c1scc(C)c1NC(=O)CSc1ccc(Cl)cc1 14.7%
O=C(CN1CCN(c2ccccn2)CC1)N1CCc2ccccc21 -26.8%
N#CC(C(=O)c1ccc(S(=O)(=O)N2CCCCCC2)cc1)c1nc2ccccc2[nH]1 (centres undefined) -4.96%
C=CCn1c(CCNC(=O)c2ccccc2F)nnc1SCC(=O)Nc1ccc(OC)cc1 -21.5%
Cc1ccc(-c2nc(-c3ccncc3)no2)c(C)c1 -108%
Cc1ccc(CN2CCN(Cc3ccc4ncccc4c3)CC2CCO)cc1 (centres undefined) -3.25%
CCOc1ccc2nc(N(CCN(C)C)C(=O)c3ccc4ccccc4c3)sc2c1 -8.13%
CCc1ccc(OCC2c3cc(OC)c(OC)cc3CCN2C(C)=O)cc1 (centres undefined) 0.678%
COC(=O)CN1C(=O)N/C(=C/c2ccc(OC)c(C)c2OC)C1=O -8.7%
CC1(c2ccc(Cl)cc2)NC(=O)N(CC(=O)c2ccc3c(c2)OCO3)C1=O (centres undefined) -7.93%
O=C(CN1CCN(c2ncccn2)CC1)Nc1ccccc1C(F)(F)F -6.88%
COc1ccc(C(=O)CC(=O)C(=O)Nc2cc([N+](=O)[O-])ccc2OC)cc1 -25.8%
Cc1cc(C(=O)N/N=C/c2cc([N+](=O)[O-])cc(C)c2O)n[nH]1 -3%
CC(NC(=O)c1cccc2ccccc12)c1ccc2c(c1)CCCC2 (centres undefined) 5.38%
O=C(NCCN1CCOCC1)c1ccc(/C=C2\Sc3ccccc3N(Cc3ccc(F)cc3)C2=O)cc1 14%
CCOc1cc(NC(=O)c2ccccc2C(=O)O)c(OCC)cc1NC(=O)c1ccccc1F 11.7%
C/C(CC(=O)Nc1ccc(N(C)C)cc1)=N\NC(=O)c1ccccc1F -40.2%
CC(C)(C)C(=O)Nc1ccc(-c2cn3cccnc3n2)cc1 -130%
CC(C)c1ccc(Cc2nnc(NCCCO)[nH]c2=O)cc1 -13.1%
COCc1cc(=O)[nH]c(SC)n1 -10.1%
Nc1nc(Nc2ccccc2F)nc(NC2CCCCC2)c1[N+](=O)[O-] 30.2%
Cc1ccc(C(=O)O)cc1NC(=O)c1ccc(Cn2nc(C)c(Cl)c2C)o1 -17.2%
